CSC inhib – cancer stem cell inhibition; 300,000 compounds, 1.1% hits; AID 2717; inhibition, % at 7.5 µM; cancer stem cell-like cells viability, luminescence; in the data active means inhibition above about 75%; inconclusive means no clear call, values can overlap the other calls; tested in HMLE shEcad cells
697 NFkB inh – inhibitors of the PMA/ionomycin-induced NF-kB reporter in 697 B cells; 697 B-cell NF-kB luciferase reporter, 16 h; inhibition, % at 4 µM; 330,000 compounds, 0.33% hits; in the data active means inhibition above about 35%
Beta cell apopt – beta cell apoptosis inhibition; INS-1E cytokine-induced death, ATP luminescence, 48 h; percent of positive-control rescue, neutral wells zero; AID 435005; protection from apoptosis, % (no concentration beside the values); 300,000 compounds, 0.8% hits;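 active means Every replicate reaches about 75%, or at least half do and their mean reaches it too, limit read from the data; inconclusive means At least half of replicates reach the limit but their mean does not; inactive means Under half of replicates reach the limit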;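 further: higher means more ATP so stronger rescue from cytokine killing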
Mdm2-MdmX inh – human Mdm2/MdmX binding inhibition; SaOS-2 split-luciferase Mdm2/MdmX complementation, luminescence; 330,000 compounds, 3% hits; inhibition, % at 8 µM; AID 485346; O15151+Q00987;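 active means inhibition of at least 50% at 8 µM in the primary screen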
Jurkat NFkB inh – inhibitors of the PMA/ionomycin-induced NF-kB reporter in Jurkat cells; PMA/ionomycin-induced NF-kB luciferase reporter, luminescence; inhibition, % at 4 µM; 330,000 compounds, 0.53% hits; AID 435003; in the data active means inhibition above about 50%
Gli-Sufu block – antagonists of Gli-Sufu signaling; Sufu-KO-LIGHT fibroblasts, Gli luciferase reporter luminescence; inhibition, % at 5 µM; 340,000 compounds, 0.74% hits;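 active means inhibition above about 55%, limit read from the data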
Hits are given with their value; i = inactive; ? = inconclusive; nt = not tested or not shown. In the library only some 4.5% were active in any assay of this set; here they are far more common.

SMILES	CSC inhib	697 NFkB inh	Beta cell apopt	Mdm2-MdmX inh	Jurkat NFkB inh	Gli-Sufu block
COc1ccc(C(c2c[nH]c3ccccc23)c2c[nH]c3ccccc23)cc1O	119.3	i	i	i	i	nt
CCOC(=O)C(CN1CCCC1)c1ccccc1 (centres undefined)	i	i	i	i	i	i
Nc1nc(-c2ccccn2)nc(N)c1Cc1c(F)cccc1Cl	i	i	96	i	i	i
O=C(Nc1cccc(F)c1)c1c(O)c2ccccc2[nH]c1=O	i	i	i	i	i	i
CC(C)(C)OC(=O)NCCCCCNC(=O)c1[nH]cnc1C(=O)N[C@@H](Cc1ccccc1)C(=O)OC(C)(C)C	nt	i	i	i	i	i
CSc1ncccc1C(=O)Nc1nc2ccc(Oc3ccccc3)cc2s1	78.1	i	i	i	i	i
O=C(Nc1ccc(OCC(=O)N2CCC(Cc3ccccc3)CC2)cc1)c1ccco1	i	i	98	i	i	i
O=C1N/C(=C/c2ccc(N3CCOCC3)o2)C(=O)N1c1ccccc1	80	nt	i	nt	nt	i
CC(=O)Nc1cccc(C(=O)N2CCN(S(=O)(=O)c3ccc(C4CCCCC4)cc3)CC2)c1	nt	nt	nt	nt	nt	i
O=[N+]([O-])c1cc(O)c2ncccc2c1	i	i	nt	i	i	67
COc1ccc(Cl)cc1Nc1nnc(-c2ccncc2)s1	nt	i	nt	i	i	i
Cc1occc1C(=O)N=Nc1c(O)[nH]c2ccc(Br)cc12	i	i	i	i	i	nt
CC1CCCN(CCCNC(=O)c2ccc3c(c2)N(Cc2ccc(F)cc2)C(=O)c2ccccc2S3=O)C1 (centres undefined)	i	i	i	i	i	66
COc1cc(/C=C(\C(=O)O)c2ccc(S(=O)(=O)N3CCCC3)s2)ccc1OCCC(C)C	nt	nt	nt	nt	nt	i
Oc1ccc2ccccc2c1/C=C/c1ccc2c(Br)cc(Br)c(O)c2n1	nt	nt	nt	nt	nt	i
O=C(NCc1ccccc1Br)c1cccc2c1C(=O)c1ccc(N3CCOCC3)cc1S2(=O)=O	i	i	87	i	i	nt
O=C(N/N=C/c1cccc(F)c1)c1c(O)c2ccccc2[nH]c1=O	i	nt	100.7	nt	nt	i
CC(C)(Oc1ccc(Cl)cc1)C(=O)NC1=NN(c2ccccc2)C(=O)C1	112	i	i	i	i	i
CN(C)C1(CNC(=O)C2CCN(S(=O)(=O)c3cccc(C(F)(F)F)c3)CC2)CCCCC1	i	i	nt	i	i	i
Cc1cc(C)nc(SCC(=O)c2ccc(O)c(O)c2)n1	i	i	i	i	i	i
Cc1nc(C)c(-c2csc(Nc3ccc(N)cc3)n2)s1	i	i	i	i	i	i
Cc1cc(C)nc(NC(=O)/C=C/c2cccs2)c1	86	i	i	i	i	i
Nc1ncnc2c1ncn2[C@H]1C[C@H](O)[C@@H](CO)O1	i	i	i	i	i	i
CCOC(=O)C(c1ccccc1)C(Nc1ccc(F)cc1)c1ccccn1 (centres undefined)	i	i	i	i	i	i
CCCOc1ccc(C(=O)C(c2ccccc2)N2CCOCC2)cc1 (centres undefined)	i	i	i	i	i	i
SMILES	CSC inhib	697 NFkB inh	Beta cell apopt	Mdm2-MdmX inh	Jurkat NFkB inh	Gli-Sufu block
Cc1ccc2nc(CSc3nnc4ccccn34)cc(=O)n2c1	i	i	i	i	i	i
COc1cc(NC(=O)c2ccco2)c(C(=O)OCC(=O)c2c[nH]c3ccccc23)cc1OC	83	i	i	i	i	i
N#C/C(=C(/O)c1ccc2c(c1)OCO2)c1nc2cc(C(F)(F)F)ccc2s1	79	i	i	i	i	i
CC(=O)Nc1ccc(S(=O)(=O)Nc2cccc(-n3c(C)nc4ccccc4c3=O)c2)cc1	i	i	i	i	i	i
Cc1nc(CCNC(=O)CC2C(=O)NCCN2Cc2ccccc2)nc2c1CCC2 (centres undefined)	nt	i	i	i	i	i
O=C(NCc1cccnc1)c1ccc(NC(=O)c2ccc([N+](=O)[O-])cc2)cc1	i	i	104	i	i	i
Oc1c(Br)cc(Br)cc1/C=N/Nc1ccc(Cl)nn1	100	nt	98	nt	nt	90
COc1ccc(C)cc1Nc1n[n+](-c2ccccc2)c(-c2ccc(OC)c(OC)c2OC)s1	i	i	96	i	i	i
Cc1ccc(-c2csc3nc[nH]c(=S)c23)cc1	i	i	i	i	i	i
COc1ccc(N2CCN(CC(=O)Nc3ncc(C)s3)CC2)cc1	i	i	i	i	i	i
Cc1ccc(NC2=C/C(=N/S(=O)(=O)c3cccs3)c3ccccc3C2=O)cc1C	i	nt	80	nt	nt	i
O=C(OCC(=O)c1ccc[nH]1)c1ccc(C(F)(F)F)cc1	i	i	i	i	i	i
Cc1ccc(S(=O)(=O)CCC(=O)Nc2nnc(-c3ccc(F)cc3)o2)cc1	i	i	i	i	i	i
Cn1cc(CN(CCCN2CCOCC2)C(=S)Nc2cccc(Cl)c2)c2ccccc21	i	i	i	i	i	i
CCN=C1NN=C(c2cc(C)n(Cc3ccco3)c2C)CS1	i	i	i	i	i	71
CCN(C(=O)CSc1nnc(SC(C)C)s1)C1CCS(=O)(=O)C1 (centres undefined)	nt	i	i	i	i	i
CCOC(=O)C1=C(C(=O)OCC)N(Cc2ccccc2)CCC1=O	nt	nt	nt	nt	nt	i
CCCCCc1ccc(-c2cn(CN3C(=O)c4ccccc4C3=O)nn2)cc1	i	i	96.4	i	i	i
O=S(=O)(NCc1ccc(F)cc1)c1ccccc1Br	i	i	i	i	i	i
COc1cnc(-c2ccccn2)nc1Sc1ccccc1Cl	i	i	86	i	i	i
Cc1c(C(=O)N(Cc2ccccc2)C(C)C)oc2ccc(S(=O)(=O)N3CCOCC3)cc12	i	i	90	i	i	i
O=C(NCCc1csc(-c2ccc(Cl)cc2)n1)c1ccco1	i	i	i	i	i	i
O=[N+]([O-])c1ccc(N2CCN(CCOc3nonc3-c3ccccc3)CC2)c(Cl)c1	i	i	119.4	i	i	i
CCOC(=O)C(C(=O)OCC)C(Nc1ccc(Br)cc1)c1ccccc1 (centres undefined)	75	i	i	i	i	i
Cn1c(=O)c2c(nc(Oc3ccc4c(c3)OCO4)n2Cc2ccc(Cl)cc2)n(C)c1=O	i	i	i	i	i	i
SMILES	CSC inhib	697 NFkB inh	Beta cell apopt	Mdm2-MdmX inh	Jurkat NFkB inh	Gli-Sufu block
O=C(NCCc1c[nH]c2ccccc12)C(=O)Nc1ccccc1	81	i	i	i	i	i
CCOc1cccc(/C=C(/C#N)c2nc3ccccc3[nH]2)c1OCC(=O)O	i	i	i	i	i	i
O=C(CCc1ccccc1)NNC(=O)Nc1ccc(Cl)cc1	nt	i	nt	i	i	i
CC1=NN(c2nc(-c3ccc(Cl)cc3)cs2)C(=O)C1	123	i	i	i	i	i
O=C(NC1CC2CCCC(C1)N2C(=O)Nc1ccc(Cl)c(C(F)(F)F)c1)C1CC1 (centres undefined)	i	i	i	i	i	i
CC(=O)c1ccc(NC(=O)CN2C(=O)/C(=C/C(C)=C/c3ccccc3)SC2=S)cc1	nt	nt	nt	nt	nt	i
